# Source: PubChem BioAssay AID652175 (National Center for Advancing Translational Sciences (NCATS), 2013)
# “And” between values parts separate entries of the source, which are not always exact repeats. Equal entries are not always repeated. Results filed as inconclusive are left out. Where a call stands in place of a potency, no number is given. The source made the active and inactive calls. The call rests on the fitted dose curve; in most records, active means well fitted inhibition curve with a large enough effect; inconclusive means small, poorly fitted or top-dose-only effect; inactive means no such curve, though single readings can be large or run the other way.
# Assay: qHTS Assay for Lipid Storage Modulators: S3 Assay against Probe and Analogs
# Details: Drosophila S3 cells, BODIPY lipid droplet fluorescence, 18-24 h, oleic acid added to induce droplets; series mostly up to 46.1 µM
# How it was run: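 Drosophila S3 cells, 5,000/well, dosed with compounds (0.46% DMSO final) and oleic acid to induce lipid droplets, 18-24 h at 25 °C. BODIPY 493/503 and Cell Tracker Red read by laser-scanning cytometry; % activity relative to 20 uM Triacsin C.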
row,Compound,Potency
1,CC1=C(C(=O)NC2CCCc3c2cnn3-c2ccc(F)cc2F)OCCO1 (centres undefined),59 nM (active)
2,CN(C)Cc1ccc(-c2nc3cccc4c3n2CCNC4=O)cc1,inactive
3,CCOc1ccc(CCNC(=O)c2ccnn2Cc2cccc(C)c2)cc1OCC,inactive
4,CC(C)(C)OC(=O)N1CCCCC1C(=O)NC1CCCc2c1cnn2-c1ccc(F)cc1F (centres undefined),inactive
5,CN(C)CC(=O)NC1CCCc2c1cnn2-c1ccc(F)cc1F (centres undefined),inactive
6,CC(C)(C)OC(=O)NCCOCCOCCOCCn1ncc2c1CCCC2NC(=O)c1ccccn1 (centres undefined),inactive
7,O=C(c1cc2sccc2n1Cc1ccccc1)N(CCc1ccc(O)c(O)c1)Cc1ccccc1,inactive
8,C[C@@H](NCCCc1cccc(C(F)(F)F)c1)c1cccc2ccccc12,inactive
9,CCOc1ccc(CCNC(=O)c2cc3sccc3n2CCN2CCOCC2)cc1OCC,148 nM (active)
10,CCn1c(C(=O)NCCc2ccc(OC)cc2)cc2sccc21,inactive
11,Cc1cc(SCc2sc(-c3ccc(C(F)(F)F)cc3)nc2C)ccc1OCC(=O)O,inactive
12,O=C(O)c1cccc(-c2noc(-c3ccccc3F)n2)c1,inactive
13,CCn1c(C(=O)NCc2ccc(OC)c(OC)c2)cc2sccc21,inactive
14,CCOc1ccc(CCNC(=O)c2csc(Br)n2)cc1OCC,inactive
15,CCOC(=O)C1CCN(C(=O)C2(NC(=O)Nc3ccc(F)cc3F)CCCCC2)CC1,inactive
16,Cc1cn(-c2cc(NC(=O)c3ccc(C)c(Nc4nccc(-c5cccnc5)n4)c3)cc(C(F)(F)F)c2)cn1,inactive
17,CCOC(=O)C1CCN(C(=O)C2(NC(=O)Nc3ccccc3Cl)CC2)CC1,inactive
18,CCOc1ccc(CCNC(=O)c2cnon2)cc1OCC,inactive
19,O=C(NC1CCCc2c1cnn2-c1ccc(F)cc1F)c1ccccc1 (centres undefined),20.9 nM (active) and 26.4 nM (active)
20,Cc1cccc(-c2ccc3ncnc(NCc4cccc(F)c4)c3c2)c1,inactive
21,CCOc1ccc(CCNC(=O)CN(C)C)cc1OCC,inactive
22,CCOc1ccc(CCNC(=O)c2cc3c(s2)CCC3)cc1OCC,332 nM (active)
23,O=C(Nc1ccccc1-c1cn2c(CN3CCNCC3)csc2n1)c1cnc2ccccc2n1,inactive
24,CC(NCc1ccc2c(c1)nc(NC(=O)c1ccc(-c3cn[nH]c3)s1)n2CC(C)(C)O)C(C)(C)C (centres undefined),inactive
25,COc1cccc(-n2ncc3c2CCCC3NC(=O)c2ccccn2)c1 (centres undefined),3.7 nM (active)
26,CCOC(=O)C1CCN(C(=O)C(C)(C)NC(=O)Nc2ccc(-c3ccccc3)cc2)CC1,inactive
27,COc1cc(Nc2ncc(F)c(Nc3ccc4c(n3)NC(=O)C(C)(C)O4)n2)cc(OC)c1OC,inactive
28,O=C(NC1CCCc2c1cnn2-c1ccc(O)cc1)c1ccccn1 (centres undefined),1.2 nM (active)
29,CCOc1ccc(CCNC(=O)Cc2ccccc2)cc1OCC,inactive
